Most compounds without a hit are left out; they make up all but 6.1% or so of the library.
RORg inh = inhibitors of mouse ROR gamma transcriptional activity. P51450. Drosophila S2 Gal4-RORgamma UAS-luciferase reporter, 20 h. Potency, µM (titrated, usually from 53.6 µM), usual class: inhibitors. 310,000 tested, 5.4% active; further: nearly all actives have a fitted effect of over 60% in size
Target sequence (P51450 whole entry, looked up, the tested form may be a part): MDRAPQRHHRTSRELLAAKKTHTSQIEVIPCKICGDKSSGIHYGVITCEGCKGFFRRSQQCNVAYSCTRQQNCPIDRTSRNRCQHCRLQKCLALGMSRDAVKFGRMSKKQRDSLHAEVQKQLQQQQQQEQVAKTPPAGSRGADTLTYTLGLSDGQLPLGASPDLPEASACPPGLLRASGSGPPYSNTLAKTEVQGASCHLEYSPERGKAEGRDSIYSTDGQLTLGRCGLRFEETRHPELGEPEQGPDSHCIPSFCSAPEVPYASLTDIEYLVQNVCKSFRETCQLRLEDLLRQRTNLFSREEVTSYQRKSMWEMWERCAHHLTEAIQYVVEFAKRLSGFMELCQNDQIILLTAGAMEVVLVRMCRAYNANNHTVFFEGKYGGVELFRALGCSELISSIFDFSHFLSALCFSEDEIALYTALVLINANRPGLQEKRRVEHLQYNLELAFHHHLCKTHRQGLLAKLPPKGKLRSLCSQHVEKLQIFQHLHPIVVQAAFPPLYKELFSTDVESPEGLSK
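Using a luciferase readout, inhibitors were identified by reduced reporter activity in Drosophila cells coexpressing a copper-inducible Gal4–ROR gamma fusion and UAS-driven Photinus luciferase, incubated 20 hr after 700 uM copper sulfate.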
HepG2 viability = counter-screen for TGF-b inhibitors: cytotoxicity in HepG2 cells | HepG2 CAGA-GFP viability, ATP luminescence, 18 h | Potency, µM (series often up to 46.1 µM), hits mostly cytotoxic | 410,000 tested, 0.76% active | AID 588856
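CellTiter-Glo luminescence gave cytotoxicity after 18 hours at 37 degrees C. The cells were HepG2 CAGA-GFP in 1% FBS DMEM, stimulated with 500 pg/mL TGF-beta after compound addition. %Activity was normalised to no-cell wells (complete cell-killing) and DMSO (no toxicity), and curves were fitted and classified.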
TGFb SMAD3 inh = TGF-b pathway inhibition. HepG2 CAGA-GFP TGF-b/SMAD3 reporter, GFP fluorescence, 18 h; TGF-beta stimulated, 500 pg/mL final. Potency, µM (highest dose often 46.1 µM), actives largely listed as inhibitors. 410,000 tested, 1.2% active. AID 588855; further: nearly all actives have a fitted effect of over 65% in size
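Inhibition was scored as loss of TGF-beta-induced (500 pg/mL final, 18 hours, 37 degrees C) GFP in HEPG2 cells carrying a CAGA-GFP reporter, in DMEM with 1% FBS. Well GFP was summed per cell; Activity was normalised to unstimulated and stimulated DMSO wells, then concentration-response fitting.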
ATXN2 expr inh = ATXN2 expression inhibition | HEK-293 ATXN2-luciferase reporter, luminescence, 24 h | Potency, µM (doses to about 57 µM), usual class: inhibitors | 360,000 tested, 0.72% active; further: nearly all actives have a fitted effect of over 55% in size
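qHTS (up to 57 uM final) was run with 24 h compound exposure of reporter cells at 37 °C. Each well was multiplexed: SteadyGlo luminescence measured ATXN2-luciferase expression after a fluorogenic Gly-Phe-AFC viability readout (25 uM final).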
S2 tox = cell viability loss in ATXN counter-screen. S2 cells (HEK-293 line with an ATXN2-luciferase reporter) viability, CellTiter-Fluor protease fluorescence, 24 h. Potency, µM (series often up to 56.7 µM), actives largely listed as cytotoxic. 400,000 tested, 0.49% active. AID 651635; further: nearly all actives have a fitted effect of over 40% in size
VP16 counter = counter-screen for ROR gamma inhibitors: Gal4-VP16 reporter | Potency, µM (top dose mostly 53.6 µM), actives largely listed as inhibitors | Drosophila S2 Gal4-VP16 UAS-luciferase, luminescence, 20 h | AID 2546 | 310,000 tested, 3.5% active;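 further: Gal4-VP16 expression switched on by copper sulfate through the metallothionein promoter; nearly all actives have a fitted effect of over 50% in size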
Large screens that a line does not name were inactive. The call rests on the fitted dose curve; in most records, active means well fitted curve in the direction sought with a large enough effect; inconclusive means small, poorly fitted or top-dose-only effect, or another doubt; inactive means no such curve, though single readings can be large; an effect the other way counts as inactive or inconclusive.

CCOc1cc(S(=O)(=O)NCc2ccncc2)ccc1Cl	RORg inh 2µM, VP16 counter 1.1µM
CCCN(CCC)CCCNC(=S)Nc1ccc2nc(N3CCCC3)cc(C)c2c1	TGFb SMAD3 inh inconclusive, S2 tox inconclusive (no result: ATXN2 expr inh)
COc1ccc(N2CCc3c(C)nc4c(OC)cc(OC)cc4c32)cc1	none
CC(C)(Sc1cc(C(C)(C)C)c(O)c(C(C)(C)C)c1)Sc1cc(C(C)(C)C)c(O)c(C(C)(C)C)c1	none
CCCCNc1c(-c2ccc(SC3CCCCC3)c(OC)c2)nc2ccc(C)cn12	HepG2 viability 8.9µM, TGFb SMAD3 inh inconclusive, ATXN2 expr inh inconclusive, S2 tox inconclusive (no result: RORg inh, VP16 counter)
CC(=CC(=O)Nc1ccccc1C(=O)O)c1ccc2ccccc2c1	none (no result: RORg inh, HepG2 viability, TGFb SMAD3 inh, S2 tox, VP16 counter)
COC(=O)c1cc2sccc2n1Cc1nc(-c2cccc(Br)c2)oc1C	none (no result: RORg inh, VP16 counter)
S=C(NC12CC3CC(CC(C3)C1)C2)N1CCCC1	RORg inh 14µM, VP16 counter inconclusive
Cn1c(=O)c(=O)n(C)c2cc([N+](=O)[O-])c([N+](=O)[O-])cc21	RORg inh 7.9µM, VP16 counter inconclusive
O=S(=O)(c1ccc(Cl)c(NC(=S)N/N=C/c2c(F)cccc2F)c1)N1CCOCC1	RORg inh 2µM, VP16 counter 1.8µM
COc1c(O)ccc(/C=N/NC(=O)c2ccc3c(c2)OCCO3)c1[N+](=O)[O-]	RORg inh 1.12µM, VP16 counter 1.58µM
CCC1=Nc2cc(C(=O)NC3CCC(C)CC3)ccc2Sc2ccc(C)cc21 (centres undefined)	TGFb SMAD3 inh inconclusive, S2 tox inconclusive (no result: RORg inh, VP16 counter)
Cc1cc(C(=O)c2ccc(Cl)cc2)c(NC(=O)CCl)s1	RORg inh 10µM, ATXN2 expr inh inconclusive, VP16 counter inconclusive (no result: S2 tox)
Cc1cccc(/N=C/c2c(O)cc(C)oc2=O)n1	none (no result: VP16 counter)
Cc1nc2ccccc2n1Cc1ccccc1	S2 tox inconclusive, VP16 counter inconclusive (no result: ATXN2 expr inh)
CCN(CC)C(=O)[C@@]1(c2ccccc2)C[C@@H]1CN	none (no result: HepG2 viability, TGFb SMAD3 inh, ATXN2 expr inh, S2 tox)
COc1ccc(/C=C/C(=O)c2ccc3c4c(cccc24)CC3)cc1OC	RORg inh inconclusive, TGFb SMAD3 inh inconclusive, ATXN2 expr inh 15.8µM
Nc1nc(-c2ccc(NC(=O)c3ccco3)cc2)cs1	RORg inh 10µM, ATXN2 expr inh 16µM, VP16 counter inconclusive
COc1ccc(-c2cc(NCc3ccccn3)n3ncnc3n2)cc1	RORg inh 2.8µM, VP16 counter inconclusive (no result: ATXN2 expr inh)
S=c1[nH]c2cnccc2n1Cc1ccccc1	RORg inh inconclusive
CCn1c(COc2ccccc2OC)nc2ccccc21	RORg inh 13µM, TGFb SMAD3 inh inconclusive, VP16 counter inconclusive (no result: ATXN2 expr inh)
Oc1cccc(Nc2c3ccccc3nc3ccccc23)c1	TGFb SMAD3 inh inconclusive (no result: ATXN2 expr inh, S2 tox)
O=C(Nc1cccc(O)c1)c1cc(-c2ccco2)on1	RORg inh 12.6µM, VP16 counter inconclusive
Cc1ccc(C(=O)N2CCN(c3ccc(NC(=S)NC(=O)Cc4ccccc4)cc3)CC2)cc1	RORg inh 5.6µM, VP16 counter 8.9µM
O=C(CNc1cccc(Cl)c1)NNC(=S)NCc1ccccc1	RORg inh 14µM
Cn1nnnc1SCC(=O)Nc1nc(-c2ccccc2)c(-c2ccccc2)o1	RORg inh 10µM, TGFb SMAD3 inh inconclusive, VP16 counter inconclusive
CC(C)(C)c1ccc(C(=O)NC(=S)N2CCOCC2)cc1	RORg inh 1.1µM, VP16 counter 1µM
CCNc1ncc2nc(C)c(=O)n(C)c2n1	none (no result: HepG2 viability, TGFb SMAD3 inh, ATXN2 expr inh, S2 tox)
C/C(=N/NC(N)=S)c1ccccc1[N+](=O)[O-]	RORg inh 7.08µM, VP16 counter inconclusive
S=C(Nc1cccc2ccccc12)NC1CCCCC1	RORg inh 2µM, VP16 counter 10µM
Cc1ccccc1Nc1c(-c2c(F)cccc2Cl)nc2ccc(Br)cn12	S2 tox inconclusive (no result: RORg inh, VP16 counter)
CC[C@H](C)[C@H](NC(=O)[C@H](CCCNC(=N)N)NC(=O)[C@@H]1CCCN1C(=O)[C@H](Cc1ccccc1)NC(=O)[C@H](Cc1cnc[nH]1)NC(=O)[C@H](CCCNC(=N)N)NC(=O)[C@@H](NC(=O)[C@H](C)NC(=O)[C@H](CCC(=O)O)NC(=O)[C@H](CC(N)=O)NC(=O)[C@@H](N)CCCCN)C(C)C)C(=O)N[C@@H](Cc1c[nH]c2ccccc12)C(=O)N[C@@H](CC(C)C)C(=O)O	none (no result: HepG2 viability, TGFb SMAD3 inh, ATXN2 expr inh, S2 tox)
CCOc1ccccc1Nc1nc2ccccc2n1C(C)C	RORg inh 10µM
Cc1ccc2oc(C(=O)Nc3ccc(S(=O)(=O)Nc4ncccn4)cc3)cc(=O)c2c1	none (no result: RORg inh, VP16 counter)
